Screening results as filed in PubChem.
Shown are actives, neighbours in structure and some others; about 4.6% of the full set was active somewhere.
ABHD5-PLIN5 inh – ABHD5-PLIN5 protein interaction inhibition; inhibition, % at 4 µM; AID 602281; Split G. princeps luciferase complementation, luminescence, 4 h; hit rate 0.78% among 360,000; Q00G26+Q8WTS1;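 active = inhibition above the mean inhibition across every tested compound plus 3 SD, cut at about 22% in these data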;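 also: 0% = DMSO only wells and the 100% control is not disclosed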
KKLEB cytotox – counter-screen for CF NF-kB inhibitors: cytotoxicity; activity change (cytotoxicity), % at 5 µM; KKLEB CF airway cells viability, ATPlite luminescence, overnight; stronger effect = lower value; cells stimulated with P. aeruginosa culture filtrate; AID 602141; hit rate 0.36% among 360,000;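 active = corrected activity change at or below -50% at 5 µM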
Mdm2-MdmX inh – human Mdm2/MdmX binding inhibition; O15151+Q00987; SaOS-2 split-luciferase Mdm2/MdmX complementation, luminescence; inhibition, % at 8 µM; hit rate 3% among 330,000; AID 485346;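 active = inhibition of at least 50% at 8 µM in the primary screen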
HIF-2a block – inhibitors of HIF-2a; hit rate 0.72% among 360,000; inhibition, % at 18.8 µM; 786-0 RCC cells HIF-2a reporter, luciferase luminescence, overnight;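 active = inhibition of the luminescence signal of 40% or more relative to plate controls, in a single-dose primary screen at 18.75 µM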
CF NFkB inh – blocks PAF-induced NF-kB reporter in cystic fibrosis cells. KKLEB NF-kB-GFP reporter, GFP fluorescence overnight. inhibition, % at 5 µM. hit rate 0.86% among 360,000;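 active = at least 50% inhibition at 5 µM, scaled per plate between neutral and stimulator controls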;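 also: PAF is a Pseudomonas aeruginosa culture filtrate used as stimulus; plate controls were PAF-stimulated DMSO wells for no effect and unstimulated DMSO wells for full effect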
Peg3 promoter – reduces Peg3 promoter-driven luciferase expression in HeLa; HeLa PEG-Prom luciferase reporter, luminescence, overnight; inhibition, % at 20 µM; hit rate 1.7% among 360,000; AID 588405;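 active = inhibition of at least 50% at 20 µM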
Mdm2-MdmX conf – confirmation of human Mdm2/MdmX interaction inhibitors; hit rate 55% among 10,000; shares compounds with Mdm2-MdmX inh; inhibition, % at 8 µM; Mdm2-MdmX binding, luminescent assay; in the data active = inhibition above about 40%
Full FLuc ctr – full-length luciferase inhibition in Mdm2/MdmX counter-screen. SaOS-2 full-length luciferase counterscreen, luminescence. hit rate 77% among 6,200. inhibition, % at 8 µM. AID 504607. shares compounds with Mdm2-MdmX inh;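 active = mean inhibition at 8 µM reaching about 37%, which flags the compound as non-specific, limit read from the data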;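 also: p53-null SaOS-2 cells with luciferase driven by a doxycycline-inducible promoter; compound on cells about two nights before reading with doxycycline added after day one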
An asterisk follows results filed as active; · = no result given.

SMILES	ABHD5-PLIN5 inh	KKLEB cytotox	Mdm2-MdmX inh	HIF-2a block	CF NFkB inh	Peg3 promoter	Mdm2-MdmX conf	Full FLuc ctr
Cc1ccc(/C=C/C(=O)c2ccc(O)cc2)cc1	1.5	-9.1	-74.3	-209.6	2.8	-214.3	·	·
Cc1cc(NC(=O)c2c(F)cccc2F)n(-c2nc3ccccc3[nH]2)n1	7.8	-1.3	53.4*	-70.8	-21.6	27.8	27.1	·
CCS(=O)(=O)N1Cc2ccccc2CC1C(=O)Nc1nc2ccccc2s1 (configuration not stated)	-1.4	-7.8	59.2*	-46.1	-32.5	-146.3	69.8*	162.4*
c1ccc(NC2=NCCCCS2)cc1	-5.5	-27.5	27.0	19.4	2.8	11.9	·	·
CC(C)Cc1nc(C(N)=O)c2[nH]c(=O)n(-c3ccc(F)cc3)c2n1	3.6	-7.5	-5.6	6.5	11.9	18.2	·	·
COc1ccc(Br)cc1/C=N/NC(=O)c1ccc(COc2ccc3c(c2)CCC3)o1	-5.3	-13.3	19.3	-25.9	13.6	-5.0	·	·
CSCCC(NC(=O)CCNC(=O)c1ccccc1Cl)c1nc2ccccc2[nH]1 (configuration not stated)	3.8	-8.1	-36.1	-2.1	14.8	11.0	·	·
COc1ccc(C)c2sc(NC(=O)CCS(=O)(=O)c3ccccc3)nc12	1.9	-39.5	77.0*	-51.1	35.6	77.8*	68.8*	45.2*
CCCCN(C=O)c1c(CC)nc2ccc(C(=O)N(C)Cc3ccccc3)cn12	3.5	1.7	·	11.6	20.5	-4.8	·	·
CCC1=NNc2cccc3c(OC)ccc1c23	·	·	62.3*	·	·	·	24.3	·
CCN(CC)S(=O)(=O)c1ccc(OC(C)C)c(NC(=O)c2c3c(nc4ccccc24)CCN(Cc2ccccc2)C3)c1	18.1	-28.0	54.9*	15.0	20.5	54.6*	53.8*	79.9*
Cc1ccc(OCCCn2ccnc2)c(Br)c1	-1.5	-1.8	-10.1	-47.9	-24.7	-7.4	·	·
COc1ccc(COc2cc(-c3cccc(OC)c3)nc3ccc(N)cc23)cc1	-7.2	-13.5	59.5*	-64.4	32.1	-112.2	51.4*	119.9*
COc1ccc(C2CC(c3cccs3)=NN2C(=O)CSC2=NCCS2)cc1 (configuration not stated)	0.3	-14.2	53.9*	-60.3	7.9	-51.2	14.0	·
Cc1c(N=C2N=C(NC(=O)c3cccs3)c3ccccc32)c(=O)n(-c2ccccc2)n1C	-1.5	-4.0	77.6*	-48.8	18.6	45.1	13.1	·
Nc1ncn(C2O[C@H](CO)[C@@H](O)[C@H]2O)c(=O)n1 (some centres not stated)	·	·	53.6*	·	·	·	64.5*	56.8*
CSc1nnnn1-c1ccc(Cl)cc1	-0.1	-6.7	23.3	22.9	0.5	-1.9	·	·
Cc1ccc(Sc2ccc(NC(=O)CCl)cc2)c(C)c1	·	·	65.7*	·	·	·	9.1	·
CCOc1ccc(-c2nn(-c3ccccc3)cc2/C=C2\SC(N)=NC2=O)cc1C	7.5	12.8	66.7*	7.6	-9.9	30.9	22.2	·
Cc1csc(SCC(=O)c2cc(C)n(Cc3cccs3)c2C)n1	4.9	-44.4	66.1*	38.2	-6.7	27.7	78.6*	106.7*
NC(=S)N=Nc1c(O)[nH]c2ccccc12	5.0	4.2	-17.1	-4.1	2.0	13.5	·	·
COCCn1c2nc(=O)n(-c3ccccc3)c(=O)c-2nc2ccccc21	-9.8	1.6	·	18.0	2.7	22.4	·	·
COc1ccc(NC(=O)Cn2c3ccccc3c3nc4n(c(=O)c32)CCS4)cc1	1.9	-11.3	69.7*	16.4	3.8	1.5	12.2	·
COC(=O)c1c(-c2ccc3ccccc3c2)csc1NC(=O)Cc1ccc(OC)c(OC)c1	5.4	-5.7	55.3*	8.5	16.5	41.6	54.0*	57.2*
O=C1C2C(c3ccccc3)CC=CC2[C@H](c2ccc(C(F)(F)F)cc2)N1Cc1ccccc1 (some centres not stated)	-2.8	-23.1	78.5*	39.7	41.1	29.6	43.1*	62.7*
SMILES	ABHD5-PLIN5 inh	KKLEB cytotox	Mdm2-MdmX inh	HIF-2a block	CF NFkB inh	Peg3 promoter	Mdm2-MdmX conf	Full FLuc ctr
O=C(CCS(=O)(=O)c1ccc(F)cc1)Nc1nc(-c2ccccn2)cs1	-1.0	2.7	68.6*	6.1	10.4	8.3	43.4*	38.5*
CCOC(=O)c1c(NC(=O)COc2ccc3ccc(=O)oc3c2)sc(C(=O)N(C)C)c1C	3.2	3.1	10.6	6.9	-5.5	-13.3	·	·
O=C(Nc1ccc(C(F)(F)F)cc1)c1cc(-c2cccnc2)nc2ccc(Br)cc12	5.5	-14.0	57.5*	-2.7	-0.1	41.8	0.8	·
CCN1CCN(c2nc3c(C)cccn3c(=O)c2/C=C(\C#N)S(=O)(=O)c2ccc(Cl)cc2)CC1	10.3	-6.4	-9.6	8.8	-4.1	16.4	·	·
CC(C)c1nc(SCC(=O)Nc2ccc(C(=O)O)cc2)c2c3c(sc2n1)CCCC3	2.6	4.0	4.2	-3.8	-10.1	12.3	·	·
N/C(CCS(=O)(=O)c1ccc(Cl)cc1)=N\OC(=O)c1ccccc1C(F)(F)F	7.7	-9.0	94.4*	16.1	30.8	47.2	93.4*	22.7
CC(C)CNC(=O)C1C(=O)Nc2ccccc2C(=O)N1C1CCCCC1 (configuration not stated)	-5.7	·	·	5.3	·	·	·	·
Cn1nnnc1SCC(=O)NC(=O)Cc1ccccc1	0.2	4.4	-2.6	-1.3	4.3	-1.4	·	·
Oc1[nH]c2ccccc2c1N=NC(=S)N1CCOCC1	-1.7	25.5	97.3*	16.4	17.1	53.5*	87.5*	20.6
COc1ccccc1/C=C1\SC(=S)N(CCC(=O)NCCc2ccc(O)cc2)C1=O	6.2	-8.7	59.6*	11.1	2.4	40.3	38.2	68.8*
CC(C)(C)c1cc(CSC(=S)NC2CCS(=O)(=O)C2)c(Br)c(C(C)(C)C)c1 (configuration not stated)	-2.3	1.2	17.8	19.3	38.2	17.7	·	·
COc1cccc(-c2nn(C)c3sc(C(=O)NCc4ccco4)cc23)c1	0.9	4.7	60.6*	-18.9	-22.6	20.6	40.5*	69.1*
Cc1ccc(-c2nc3cccnc3o2)cc1NC(=O)COc1ccc(Cl)cc1C	1.6	-48.9	84.5*	9.1	60.2*	35.4	18.7	·
CCCCC(=O)NC(c1ccc([N+](=O)[O-])cc1)c1c(O)ccc2ccccc12 (configuration not stated)	-5.0	-8.8	47.3	19.6	32.1	38.1	·	·
